# Screens (PubChem BioAssay)
# G9a block = qHTS Assay for Inhibitors of Histone Lysine Methyltransferase G9a; G9a H3K9 monomethylation, AlphaScreen, 2 h; AID 504332, 2011; actives 8.8% (n = 350,000); Potency, µM (highest dose often 102 µM), inactives show at the highest dose activity, negative = inhibition, usual class: inhibitors; note: % is set by controls: 0 for no effect and ±100 for the full control effect; nearly all actives have a fitted effect of over 75% in size
#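 Compounds were preincubated with 20 nM G9a for 15 min, after which biotinylated H3K9 peptide (500 nM) and SAM (20 uM) started a 2 h room-temperature reaction. Monomethylated product was quantified by antibody-based AlphaScreen chemiluminescence.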
# L3MBTL1 inh = qHTS Assay for the Inhibitors of L3MBTL1; actives 0.66% (n = 230,000); Potency, µM (highest dose often 57.1 µM), for the others: at the top dose activity, negative = inhibition, actives largely listed as inhibitors; AlphaScreen L3MBTL1–H3K9me1 peptide binding; Lethal(3)malignant brain tumor-like protein 1 (Homo sapiens), Q9Y468; AID 485360, 2010; note: % is set by controls: 0 for no effect and ±100 for the full control effect; nearly all actives have a fitted effect of over 60% in size
#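 L3MBTL1 50 nM + b-AHA-H3(1-15)K9me1 75 nM, 30 min RT; compound added, 30 min RT; streptavidin donor/Ni-chelate acceptor beads 10 ug/mL each final, 30 min RT dark; AlphaScreen read.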
# HP1b binding inh = HTS for Inhibitors of HP1-beta Chromodomain Interactions with Methylated Histone Tails | Chromobox protein homolog 1 (Homo sapiens), P83916 | AlphaScreen HP1-beta / biotin-H3K9me3 peptide binding | AID 540317, 2011 | Potency, µM (top dose mostly 114 µM), for inactives: top-dose activity change, negative = inhibition, usual class: inhibitors | actives 0.56% (n = 390,000); note: nearly all actives have a fitted effect of over 70% in size
#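 HP1-beta protein (50 nM final) preincubated 30 min at room temperature with biotinylated H3(1-18)K9me3 peptide (50 nM) in PBS pH 7.4, 0.01% Tween-20, then compound added for 30 min. AlphaScreen streptavidin donor/nickel chelate acceptor beads (10 ug/mL final), 30 min dark, luminescence read.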
# BAZ2B block = qHTS Assay for Inhibitors of BAZ2B; Potency, µM (top dose mostly 114 µM), for inactives: top-dose activity change, negative = inhibition, actives largely listed as inhibitors; AID 504333, 2011; actives 4.4% (n = 360,000); AlphaScreen BAZ2B-H3K14Ac peptide displacement; Bromodomain adjacent to zinc finger domain protein 2B (Homo sapiens), Q9UIF8; note: % is set by controls: 0 for no effect and ±100 for the full control effect; nearly all actives have a fitted effect of over 60% in size
#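 BAZ2B (50 nM) with biotin-H3(5-23)K14Ac peptide (50 nM) in PBS pH 7.4, 0.01% Tween-20, preformed 30 min, then compound 30 min at room temperature; top concentration 110uM. AlphaScreen streptavidin donor/nickel chelate acceptor beads (10 ug/mL final), 20 min dark, signal read.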
# JMJD2A Tudor inh = qHTS Assay for Inhibitors of JMJD2A-Tudor Domain; Lysine-specific demethylase 4A (Homo sapiens), O75164; AlphaScreen JMJD2A-Tudor / H3K4me3 peptide binding; Potency, µM (top dose mostly 114 µM), for the others: at the highest dose activity change, negative = inhibition, most hits filed as inhibitors; actives 4.4% (n = 390,000); AID 504339, 2011; note: % is set by controls: 0 for no effect and ±100 for the full control effect; nearly all actives have a fitted effect of over 50% in size
# An asterisk follows results filed as active; ? = inconclusive; · = no result shown; [ ] = another dose, or the depositor's remark. Rows were chosen to be rich in hits. Some 11% of all compounds tested hit in one or more screens of this group. Calls come from the whole dose curve; as a rule, active = well fitted inhibition curve with a large enough effect; inconclusive = small, poorly fitted or top-dose-only effect; inactive = no such curve, though single readings can be large or run the other way. Potency is the fitted concentration of half-maximal effect.
SMILES,G9a block,L3MBTL1 inh,HP1b binding inh,BAZ2B block,JMJD2A Tudor inh
COC(=O)c1cc2c(cc1[N+](=O)[O-])OCO2,-12.8%,·,41.0%,-15.6%,-2.7%
COc1ccccc1NC(=O)CSc1nnc(-c2ccccn2)n1Cc1ccco1,?,-9.2%,-14.9%,?,56.2µM*
CCOC(=O)c1sc(NCCNc2nc(C)c(C(=O)OCC)s2)nc1C,50.1µM*,5.1%,7.7%,-12.3%,50.1µM*
COc1ccc(O[C@H]2C=C[C@@H](c3ccccc3)O[C@@H]2COC(=O)CC/C(C)=N/O[C@@H](C)c2cn([C@H](CO)Cc3ccccc3)nn2)cc1,79.4µM*,-2.9%,·,?,·
Cc1nnc(N2C(=O)C(O)=C(C(=O)c3ccco3)C2c2ccc(F)cc2)s1 (configuration not stated),?,3.7%,33.6%,3.6%,56.2µM*
CCOC(=O)c1c(N2C(=O)Nc3ccccc3N2O)sc2c1CCCC2,6.7%[59 µM],0.4%,13.8%,-0.4%,-6.5%
CCN(C(C)=O)c1cnc(C=NNC(N)=S)c2ccccc12,·,·,2.3%,·,56.2µM*
Clc1ccc(CNC2CCCC2)c(Cl)c1,7.6%[59 µM],·,27.1%,12.2%,8.4%
Cc1ccccc1NC(=S)NCCc1ccccc1,?,-6.3%,20.9%,?,1.4%
Cc1cc(C(=O)Nc2ccccc2C(F)(F)F)no1,-15.8%[2.33 µM],2.6%,41.7%,-5.3%,7.9%
O=C(NC(=S)Nc1cc(C(F)(F)F)ccc1Cl)c1ccccc1,9.9%[0.501 µM],4.9%,20.6%,-37.5%,-15.3%
CCOC(=O)CN1C(=O)S/C(=C/c2cccc([N+](=O)[O-])c2O)C1=O,35.5µM*,·,?,?,-10.5%[11.4 µM]
O=C(NS(=O)(=O)c1ccc(Cl)cc1)c1ccccc1,-19.3%,31.1%,31.8%,-27.6%,15.4%
CS(=O)(=O)c1ccc2nc(NC(=O)c3ccccc3Cl)sc2c1,-9.8%,3.5%,12.0%,2.9%,-19.7%
C=CCc1ccccc1OCC(O)CNC(C)C (configuration not stated),?,2.6%,13.6%,-12.5%,-16.6%
Cc1cc(C)cc(OCC(=O)OCCN2C(=O)c3ccccc3C2=O)c1,56.2µM*,·,53.1%,-3.8%,20.6%
O=S(=O)(Nc1ccc(N2CCCCC2)cc1)c1ccc(F)c(F)c1,12.6µM*,-14.0%,-37.1%,31.6µM*,?
CC(Cc1ccc(O)c(O)c1)C(C)Cc1ccc(O)c(O)c1 (configuration not stated),·,·,?,·,22.4µM*
CCc1ccc(C(=O)NNc2cc(Cl)ccc2Cl)cc1,-3.3%,2.8%,61.7%,-8.0%,-25.2%
C/C(CCN1CCc2nc(-c3ccccc3)c(-c3ccccc3)cc2C1)=N\O[C@@H](C)c1cn([C@H](CO)Cc2ccccc2)nn1,44.7µM*,-2.3%,·,?,·
Cn1c(=O)c2cc(S(=O)(=O)NC(C(=O)NC3CCCCC3)c3ccccc3)ccc2n(C)c1=O (configuration not stated),18.8%,·,45.0%,10.8%,-10.6%
O=C(CCCn1c(=S)[nH]c2ccc(Br)cc2c1=O)NCC1CCCO1 (configuration not stated),39.8µM*,-6.0%,56.6%,-32.5%,-21.8%
Cc1ccccc1NC(=S)Nc1cccc2cnccc12,1.78µM*,-18.8%,-17.7%,-13.2%,-22.3%
C/C(=N/N=C/c1ccccc1O)c1ccccc1O,-3.4%,·,38.3%,-2.5%,7.7%
Cc1ccccc1-c1nc2cc(NC(=O)COc3ccc(F)cc3)ccc2o1,6.4%[59 µM],·,44.1%,-16.4%,-9.9%
SMILES,G9a block,L3MBTL1 inh,HP1b binding inh,BAZ2B block,JMJD2A Tudor inh
COc1ccc(CN2CCN(c3ncccn3)CC2)c(OC)c1,?,-10.5%,?,-5.2%,?
Cc1cc(C)c2nc(SC(C)C(=O)NCC(=O)Nc3ccc(F)c(F)c3F)cc(C)c2c1 (configuration not stated),17.8µM*,-5.0%,9.4%,6.0%,-10.1%
CCOC(=O)/C(=N\Nc1ccc(OC)cc1)c1csc(Nc2ccccc2)n1,-13.6%[12.7 µM],·,-20.4%,?,39.8µM*
O=C(O)CC1S/C(=N/N=C/c2ccc(-c3ccc(Cl)cc3[N+](=O)[O-])o2)NC1=O (configuration not stated),14.1µM*,·,-9.3%,?,?
CCOc1ccc(CN2C(=O)c3ccccc3Sc3ccc(C(=O)OC)cc32)cc1,12.6%[59 µM],·,16.6%,3.2%,-24.5%
Cc1cccc(NC(=O)C2CCN(S(=O)(=O)c3ccc(F)cc3)CC2)c1C,-32.3%[59 µM],·,-0.5%,-0.9%,-6.9%
